Laboratory results taken from PubChem BioAssay (Tox21).
Results filed as inconclusive are left out. Values without a mark were called inactive. The source made the active and inactive calls. Calls come from the whole dose curve; as a rule, active = well fitted cell-killing curve with a large enough effect in the repeat runs; inconclusive = weak or mixed curves, or effect the other way; inactive = flat fitted curve, though single readings scatter.

Assay: qHTS assay to identify small molecule agonists of the sonic hedgehog signaling (Shh) pathway - cell viability counter screen (AID 1259366); note: nearly all actives have a fitted effect of over 50% in size
Settings: NIH/3T3 Gli1-Luc viability, CellTiter-Fluor, 24 h; series mostly up to 92.4 µM; viability change, negative = cytotoxic: at the top concentration
Source text: National Center for Advancing Translational Sciences [NCATS]
NIH Chemical Genomics Center [NCGC]
U.S. Environmental Protection Agency [EPA]
National Institutes of Environmental Health Sciences [NIEHS]
National Toxicology Program [NTP]
U.S. Food and Drug Administration [FDA]
The sonic hedgehog (Shh) pathway is essential for normal embryonic development. Dysregulation of the Shh pathway can cause severe developmental defects in organs. Therefore chemicals that interfere with the pathway are potential developmental toxicants. A cell line designated 3T3Gli1-Luc (DMB/OARSA/CFSAN/FDA, Laurel, MD), a NIH/3T3 derived clone containing stably integrated Gli1-Luc reporter is used to detect chemical interference of the Shh pathway, by changes in the expression of the firefly Luc gene under the control of the Gli1 transcriptional response element. This cell line was used to screen Tox21 libraries for identifying and prioritizing the potential developmental toxicants that interfere Shh pathway. The cytotoxicity of the compounds was tested in parallel by measuring the cell viability using CellTiter-Fluor assay system (Promega, Madison, WI) in the same wells.
Tox21 Assay Protocol Summary:
3T3 Gli1-Luc cells were dispensed at 2,000 per well in 5uL of culture medium into white solid bottom 1536-well plates (Greiner Bio-One, Monroe, NC) using a Multidrop Combi (Thermo Scientific, Waltham, MA) dispenser. The assay plates were incubated at 37 C and 5% CO2 for 4hr, and then 23nL of compounds dissolved in DMSO and positive control were transferred using a Pintool station (Wako, San Diego, CA). The assay plates were incubated at 37C and 5% CO2 for 24hr. For viability read, after 23hr of compound treatment, 1uL of CellTiter-Fluor reagent (Promega Corporation, Madison, WI) was added to each well of the assay plates using Flying Reagent Dispenser (FRD, Aurora Discovery, San Diego, CA) and incubated the assay plates at 37C for 1hr. The fluorescence signal was quantified using a ViewLux plate reader (Perkin Elmer, Shelton, CT).
% is set by controls: 0 for no effect and ±100 for the full control effect; potency is the fitted concentration of half-maximal effect.

Structure (SMILES) | viability change, negative = cytotoxic | Potency
O=C(NS(=O)(=O)/C=C/c1cccs1)c1ccc(F)cc1Br | 1.19% | 
C=Cc1c(C)c2cc3[nH]c(cc4nc(cc5nc(cc1[nH]2)C(C)=C5CCC(=O)O)C(CCC(=O)O)=C4C)c(C)c3C=C |  | 13.3 µM (active)
c1ccc(CNCc2ccccc2)cc1 | 0.115% | 
COCCO | -0.201% | 
C=CC(C)(CCC=C(C)C)OC(=O)c1ccccc1 (stereo not given) | 7.15% | 
CC1=CCC(C(C)C)C=C1 (stereo not given) | -2.11% | 
Cn1sccc1=O |  | 48.6 µM (active)
N#Cc1c(F)cccc1F | -3.52% | 
N=C(N=C(N)N)N1CCOCC1 | 0.674% [at 42.5 µM] | 
CC(C)(C)c1ccc(S)cc1 | 3.1% | 
O=C(NN1CCCC1)NS(=O)(=O)c1ccc(Cl)cc1 | 3.85% [at 42.5 µM] | 
C=CC(=O)OCC(C)OCC(C)OCC(C)OC(=O)C=C (stereo not given) |  | 24.3 µM (active)
COC(Cc1ccccc1)OC | -0.818% | 
Cc1c(Cn2ccnc2)c2ccccc2n1CCC(=O)O | 0.485% [at 42.5 µM] | 
CCCC[C@H]1CN(CC2CCOCC2)C(=O)OC12CCN(C1(C)CCN(C(=O)c3c(C)ncnc3C)CC1)CC2 | -1.08% | 
CCCCCCCCCCCCC(=O)O | 8.68% | 
CC(C)(C)c1cc(CO)cc(C(C)(C)C)c1O | -20.9% | 
CC(C)(C)c1cc(CCC(=O)OCC(COC(=O)CCc2cc(C(C)(C)C)c(O)c(C(C)(C)C)c2)(COC(=O)CCc2cc(C(C)(C)C)c(O)c(C(C)(C)C)c2)COC(=O)CCc2cc(C(C)(C)C)c(O)c(C(C)(C)C)c2)cc(C(C)(C)C)c1O | -0.823% [at 42.5 µM] | 
CN(C)CC[C@@H](c1ccc(Br)cc1)c1ccccn1 | -17.1% [at 42.5 µM] | 
NC(N)=N/N=C/c1c(Cl)cccc1Cl |  | 11.9 µM (active)

Structure (SMILES) | viability change, negative = cytotoxic | Potency
CC(=O)/C=C/C1C(C)=CCCC1(C)C (stereo not given) | 1.74% | 
CCCCCCCCCCCCCCCCCBr | -1.63% [at 19 µM] | 
CN(c1nccc(=O)[nH]1)C1CCN(c2nc3ccccc3n2Cc2ccc(F)cc2)CC1 | -17.1% [at 42.5 µM] | 
CCCc1ccccc1 | 3.43% | 
CC(Cc1cccc(C(F)(F)F)c1)NCCOC(=O)c1ccccc1 (stereo not given) | -0.797% [at 42.5 µM] | 
N#CCc1cccc(C(F)(F)F)c1 | 2.82% | 
Nc1nc(CC(=O)O)cs1 | 1.7% | 
CC(C)CCCC(C)CCO (stereo not given) | 1.44% | 
CC[C@@H]1C[C@H](N(Cc2cc(C(F)(F)F)cc(C(F)(F)F)c2)C(C)=O)c2cc(C(F)(F)F)ccc2N1C(=O)OC(C)C | -3.49% | 
OCCC1CCCCN1 (stereo not given) | 3.42% | 
Cc1cccc(Oc2ccccc2)c1 | -8.57% | 
CC(C)(Oc1ccc(Cl)cc1)C(=O)OCCCOC(=O)C(C)(C)Oc1ccc(Cl)cc1 | 4.05% [at 42.5 µM] | 
O=S1(=O)N=C(O)c2ccccc21 | 2.92% [at 42.5 µM] | 
CCN(CCO)CCCC(C)Nc1ccnc2cc(Cl)ccc12 (stereo not given) | -3.56% [at 8.39 µM] | 
NCc1ccccc1 | -4.41% | 
CCCCCCOC(=O)CCC | 3.21% | 
C[C@H](CCC(=O)O)[C@H]1CC[C@H]2[C@@H]3[C@H](O)C[C@@H]4C[C@H](O)CC[C@]4(C)[C@H]3CC[C@]12C | -24.8% | 
O=C(C(=O)c1ccc(Br)cc1)c1ccc(Br)cc1 | 7.56% [at 19 µM] | 
CC(C)=CCCC(C)CC=O (stereo not given) | 1.68% | 
CCN(CC)CCc1nc(-c2ccccc2)no1 | 0.417% [at 42.5 µM] | 
